Data published in PubChem BioAssay AID504882 (Broad Institute, 2011).
Out of some 1,200 compounds screened, about 290 (24%) were called active. Another 9% or so got no clear call; they are omitted. How the calls were made is not given here. A selection follows. Entries with a potency or affinity are not part of this list.

test: LCL viability reduction – cell-based, plate reader, cherry-picks, set 2, cytotoxicity control, dose response (AID 504882); details: EBV lymphoblastoid cells (LCL) viability; series mostly up to 19.5 µM

SMILES | outcome
O=C(N/N=C(/CC(=O)c1cccs1)C(F)(F)F)c1ccc(O)cc1 | inactive
CCC(C)[C@H](NC(=O)NCc1cccnc1)C(=O)OC (some centres undefined) | inactive
Cc1cccc(C)c1NC(=O)CN(C)C(=O)c1ccc(-c2cccc(C(F)(F)F)c2)o1 | inactive
O=C(CN1C(=O)c2ccccc2S1(=O)=O)c1ccc(F)c(F)c1 | inactive
COc1ccc(-n2c(SCC(=O)Nc3ccc4c(c3)OCO4)nc3c(c2=O)SCC3)cc1 | inactive
Cc1ccnc(NC(=O)CCC(=O)c2cccs2)c1 | inactive
COc1ccc(C(=O)Nn2c(SCC(=O)NC3CCCCC3)nc3ccccc3c2=O)cc1 | inactive
NC(=O)CC(NC(=O)c1ccccc1)c1ccc(NC2CCN(Cc3ccccc3)CC2)c([N+](=O)[O-])c1 (centres undefined) | inactive
Cc1cccc(Cn2cc(SCC(=O)Nc3nccs3)c3ccccc32)c1 | inactive
COC(=O)c1c(O)ccc(Oc2ccccc2)c1C(=O)OC | inactive
COc1ccc2oc(C(=O)NCCc3ccccc3)c(C)c2c1 | inactive
COc1ccc(-n2c(SCC(=O)Nc3cc(C)on3)nc3c(c2=O)SCC3)cc1 | inactive
Cc1ccc(-n2ccc(=O)c(C(=O)Nc3ccc(S(=O)(=O)N4CCOCC4)cc3)n2)cc1 | inactive
O=C1c2ccccc2C(Nc2cccnc2)N1Cc1ccccc1 (centres undefined) | inactive
COc1cc(C(=S)N2CCOCC2)cc(OC)c1OC(=O)c1ccc(F)cc1 | inactive
COc1cc(/C=N/NC(=O)c2cccc(S(=O)(=O)N3CCOCC3)c2)cc(OC)c1O | inactive
O=C(NOCc1ccccc1)c1ccc(Cl)cc1Cl | inactive
C[C@H]1C[C@H]2[C@@H]3CCC4=CC(=O)C=C[C@]4(C)[C@@]3(F)[C@@H](O)C[C@]2(C)[C@@]1(O)C(=O)CO | inactive
CC1CCC(NC(=O)CC2Oc3ccccc3NC2=O)CC1 (centres undefined) | inactive
O=C1CN(C(=O)c2ccc(F)c(S(=O)(=O)N3CCOCC3)c2)c2ccccc2N1 | inactive
CC(C)c1nnc(NC(=O)c2ccc(N3C(=O)CCC3=O)cc2)s1 | inactive
COc1cc2c(cc1OC)-c1cc(Nc3ccc4c(c3)OCCO4)nc(=O)n1CC2 | inactive

SMILES | outcome
COc1ccccc1C=NN=Cc1ccccc1O | inactive
CCCC(=O)NCCCc1nc2ccccc2[nH]1 | inactive
COc1cccc(C(=O)Nc2nc3ccccc3[nH]2)c1 | inactive
CCc1ccc(-c2nnn(CCC(=O)OC)n2)cc1 | inactive
COc1cccc(C(=O)CC(=O)C(=O)Nc2ccc(C)cc2Cl)c1 | inactive
CCc1ccc(/C=C/C(=O)C2C(=O)c3ccccc3C2=O)cc1 | inactive
O=C(OCc1ccccc1F)c1cc2ccccc2cc1O | inactive
CCS(=O)(=O)c1nnnn1-c1ccccc1S(C)(=O)=O | inactive
C[C@H](NC(=O)N1CCn2c1nc1ccccc12)C(=O)NCC1CCCO1 (some centres undefined) | inactive
CCOC(=O)c1ccc(NC(=S)N2CCSC2c2ccc(OC)cc2)cc1 (centres undefined) | inactive
COC(=O)c1[nH]c2cccc(C)c2c1NC(=O)CN1CCCc2ccccc21 | inactive
CC(C)(C)c1nc2c(s1)CCc1onc(-c3ccc(Br)cc3)c1-2 | inactive
Cc1nc2sc(C(N)=O)c(N)c2c2c1CCCC2 | inactive
O=C(Nc1ccc2c(c1)nc1n2CCSC1)c1ccco1 | inactive
O=C(Nc1ccc(Cl)cc1)c1ccco1 | inactive
CCOC(=O)C1=C(O)/C(=C/c2ccc(CNC(=O)C(=O)Nc3ccc(C)cc3)o2)N=C1C | inactive
Nc1cc(=O)[nH]c(SCCSc2cc(Cl)ccc2Cl)n1 | inactive
CC(C)(C)c1cc(C(=O)NNC(=O)Nc2cccc(Cl)c2)n(Cc2ccccc2)n1 | inactive
CC(=O)O[C@]1(C(C)=O)CC[C@H]2[C@@H]3C=C(C)C4=CC(=O)CC[C@@H]4[C@H]3CC[C@@]21C | inactive
O=C(O)c1ccccc1Nc1cccc(OCc2ccc3ccccc3n2)c1 | inactive
c1ccc2c3c([nH]c2c1)C(C1CCCCC1)N(Cc1ncc[nH]1)CC3 (centres undefined) | inactive
Brc1ccc(-c2csc(N3CCCCCC3)n2)cc1 | inactive

SMILES | outcome
O=C1c2ccccc2C(Nc2ccc(Cl)cc2)N1CCN1CCOCC1 (centres undefined) | inactive
COc1cc(/C=C2\SC(=S)N(NC(=O)c3ccncc3)C2=O)ccc1O | inactive
CCc1nnc(NC(=O)c2cc(S(=O)(=O)N3CCN(CC)CC3)ccc2Cl)s1 | inactive
COc1cc2c(=O)n(CC3CCCO3)c(=O)n(CC(=O)Nc3cccc(Cl)c3)c2cc1OC (centres undefined) | inactive
COc1ccc(NC(=O)N(CCN2CCCC2)Cc2cc3cc(OC)c(OC)cc3[nH]c2=O)cc1 | inactive
Cc1cccc(C)c1NC(=O)CN(C)CC(=O)Nc1ccccc1Oc1ccccc1 | inactive
Cc1ccc(C(=O)Nc2ccc3ncccc3c2)cc1 | inactive
O=C(O)c1c2c(nc3ccccc13)/C(=C/c1ccc(O)cc1)CC2 | inactive
CSc1nc(C)cc(C)c1C#N | inactive
CC1(C)CN(Cc2ccccc2)C(=O)[C@H]1CC(=O)Nc1ccccc1 | inactive
O=C(Cc1cccc2ccccc12)Nc1ccc(-c2cc3ccccc3oc2=O)cc1 | inactive
NC(=O)c1sc2nccc(Nc3ccccc3)c2c1N | inactive
CCCCCC(=O)N1CCN(c2ccc(C(C)=O)cc2F)CC1 | inactive
COc1ccc(C(c2c(C)n(C)n(-c3ccccc3)c2=O)c2c(C)n(C)n(-c3ccccc3)c2=O)c(OC)c1OC | inactive
CC(C)C(=O)Nc1ccc(C(=O)N/N=C/c2cc(Br)cc(Br)c2O)cc1 | inactive
CCSc1nc2ccc(OC)cc2cc1C#N | inactive
COc1ccccc1C(=O)Nc1c[nH]c(=O)[nH]c1=O | inactive
CN1OC[C@@H]2CN[C@H](c3ccc(-c4cc5ccccc5o4)cc3)C[C@@H]21 | inactive
O=C(O)CN1C(=O)/C(=C\c2ccccc2OCc2ccc(Cl)cc2Cl)SC1=S | inactive
S=C(N/N=C/c1ccc2ncccc2c1)Nc1cccnc1 | inactive
COc1cc(/C=N/NC(=S)Nc2cccc(C(=O)O)c2)ccc1O | inactive
OCCN(CCO)CC(O)COCCC12CC3CC(CC(C3)C1)C2 (centres undefined) | inactive

SMILES | outcome
O=C(Nc1cnc2ccccn2c1=O)c1ccc(Cl)cc1Cl | inactive
O=C(O)c1ccc(C=NN=C2c3ccccc3-c3ccccc32)cc1 | inactive
CC(=O)c1ccc(N2CCN(c3ccnc4cc(Cl)ccc34)CC2)cc1 | inactive
Cc1cc(C)c2sc(NC(=O)C3CC3)nc2c1 | inactive
N#CC1=C(N)OC2=C(C(=O)CCC2)C12C(=O)N1CCCc3cccc2c31 (centres undefined) | inactive
Clc1ccc(-n2ncc3c(N4CCCC4)ncnc32)cc1 | inactive
COc1ccc(-c2csc3ncnc(Sc4nnnn4C)c23)cc1 | inactive
Cc1ccsc1-c1nc(CSCC(=O)N2CCN(c3ccccc3)CC2)c(C)o1 | inactive
COc1cc(NC(=S)N2CCN(CCO)CC2)cc(OC)c1 | inactive
COc1ccc2cc(C(N)=O)/c(=N\NC(=O)c3ccccc3)oc2c1 | inactive
CCCN1C(=O)C2(SC(NC(C)=O)=NN2C(C)=O)c2cc(C)cc(C)c21 (centres undefined) | inactive
c1ccc(-c2nnc(-c3ccccn3)s2)nc1 | inactive
Cc1cc(C)c(OCCn2ccnc2)c(C)c1 | inactive
COc1ccc(C=Cc2ccc3ccccc3n2)c(OC)c1 | inactive
C[C@@]12C(=O)N(Cc3ccccc3)CC(=O)N1[C@H](/C=C/c1ccccc1)[C@@H]1C(=O)N(c3ccccc3)C(=O)[C@@H]12 | inactive
CCOC(=O)N1CCC(n2c(=S)[nH]c3ccccc3c2=O)CC1 | inactive
O=C1CC(c2ccccc2)Oc2ccccc21 (centres undefined) | inactive
C[C@@H](C(=O)Nc1ccc2c(c1)OCCO2)n1c(=O)[nH]c2ccccc2c1=O | inactive
CCCCOc1ccc2c(c1)/C(=C(\C(Cl)=C(Cl)Cl)[N+](=O)[O-])N2 | inactive
Cc1ccc(-n2cc(C(=O)c3ccccc3O)cn2)cc1 | inactive
COc1ccc(OC)c(S(=O)(=O)NC(C)CCc2ccccc2)c1 (centres undefined) | inactive
CC(C(=O)N=Nc1c(O)[nH]c2ccccc12)n1cnc2ccccc2c1=O (centres undefined) | inactive

SMILES | outcome
COc1ccc(Cl)cc1NC(=O)CN(C)S(=O)(=O)c1cccs1 | inactive
Cc1cc(C)cc(C(=O)NCCC(=O)NCc2cc(=O)n(C)c(=O)n2C)c1 | inactive
COc1ccc(S(=O)(=O)N2CCN(CC(=O)Nc3ccc(C)c(F)c3)CC2)cc1 | inactive
CCOC(=O)C1CCN(S(=O)(=O)Cc2ccccc2)C1=O (centres undefined) | inactive
Cc1cc(C)c(S(=O)(=O)Nc2nnc(CC(C)C)s2)c(C)c1 | inactive
CC(=O)c1cc(C(=O)Nc2ccc(C(=O)O)cc2)oc1C | inactive
CCSc1nnc(NC(=O)CCn2c(=O)oc3ccccc32)s1 | inactive
COC(=O)CCCC[C@@H]1SC[C@@H](NC(=O)OC)[C@@H]1NC(=O)OC | inactive
COC(=O)c1ccccc1NC(=O)CSc1nnnn1C | inactive
COc1ccc(N2C3=[N+](CC2(C)O)c2ccccc2CC3)cc1 (centres undefined) | inactive
O=S(=O)(NC1c2cccc3cccc(c23)C1Sc1ncccn1)c1ccccc1 (centres undefined) | inactive
COc1ccc(CNC(=O)COC(=O)[C@@H]2CCCN2C(=O)c2cccs2)cc1 | inactive
S=C(NCC1CCCCC1)Nc1ccc(Oc2ccccc2)cc1 | inactive
O=C(c1noc2c1CCCC2)N1CCCCC1 | inactive
CCOc1ccc(NC(=O)c2cnsn2)cc1 | inactive
CCOC(=O)c1cn2nc(N3CCCCC3)ccc2n1 | inactive
COC(=O)c1ccc2nc(-c3ccc4c(c3)OCO4)cn2c1 | inactive
CCOc1cc(/C=C2/C(=N)N3N=C(CC)SC3=NC2=O)ccc1OC(=O)c1ccco1 | inactive
COC(=O)c1ccc(CSc2nc3c(c(=O)n2-c2ccc(C)cc2)SCC3)o1 | inactive
COC(=O)CSc1ncnc2c1sc1nc3c(cc12)COC(C)(C)C3 | inactive
CCOC(=O)CNC(=O)CSc1nnc(NC(=O)c2ccc(C)cc2)s1 | inactive
